Results filed as inconclusive are left out. The source made the active and inactive calls. The call rests on the fitted dose curve; in most records, active means well fitted cell-killing curve with a large enough effect; inconclusive means small, poorly fitted or top-dose-only effect; inactive means flat fitted curve, though single readings scatter.
experiment: Cell Viability - LYMP2-020 (AID 986); conditions: series mostly up to 92.2 µM; activity change, negative = viability loss: at the top concentration;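 further: cells exposed to compound for 24 h at 37 °C; plate controls were DMSO only for no effect and tetraoctylammonium bromide at 92 µM for full effect; nearly all actives have a fitted effect of over 55% in size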
Procedure, shortened: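 Human lymphoblastoid LYMP2-020 cells (2500/well) preincubated 5 h at 37 C, then treated 24 h at 37 C. Viability measured as intracellular ATP by CellTiter-Glo luminescence after 30 min at room temperature; AC50 from Hill fits.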

| SMILES | activity change, negative = viability loss |
| --- | --- |
| FC(F)(F)c1cccc(Cl)c1 | 0.563% (inactive) |
| Cc1cccc(C(=O)O)c1 | 10.7% (inactive) |
| CCN(Cc1ccccc1)c1ccccc1 | 5.27% (inactive) |
| CC(C)(O)CCC(C)(C)O | -7.26% (inactive) |
| OCCO | 9.3% (inactive) |
| CNC(=O)N(c1ccccc1)c1ccccc1 | 12.6% (inactive) |
| Nc1cccc(S(=O)(=O)O)c1 | 7.84% (inactive) |
| O=C(O)CCSSCCC(=O)O | -3.67% (inactive) |
| c1ccsc1 | 6.36% (inactive) |
| C1COC1 | -1.86% (inactive) |
| C[C@@H]1CC2(OC3C[C@@]4(C)C5=CC[C@H]6C(C)(C)C(O[C@@H]7OC[C@@H](O)[C@H](O)[C@H]7O)CC[C@@]67C[C@@]57CC[C@]4(C)C31)OC(O)C1(C)OC21 (some centres not stated) | -17.3% (inactive) |
| c1ccc2c(c1)ccc1ncccc12 | -13% (inactive) |
| Cc1ccc2cccnc2c1 | -1.72% (inactive) |
| O=C(Cl)c1cccc([N+](=O)[O-])c1 | -6.72% (inactive) |
| Nc1ccc(Cl)cc1[N+](=O)[O-] | -1.69% (inactive) |
| CC(C)c1ccccc1 | -6.98% (inactive) |
| Cc1cccc(C)c1O | -4.15% (inactive) |
| ClCCl | -4.59% (inactive) |
| NC(=O)c1cccc([N+](=O)[O-])c1 | -3.15% (inactive) |
| O=[N+]([O-])c1cccc(C(F)(F)F)c1 | -13.4% (inactive) |

| SMILES | activity change, negative = viability loss |
| --- | --- |
| Nc1cccc([N+](=O)[O-])c1 | 2.15% (inactive) |
| CCOc1cc(OCC)c(C(C)=O)cc1OCC | -14.5% (inactive) |
| COC(=O)CC#N | -3.63% (inactive) |
| CC(=O)Nc1ccc(N)cc1 | 5% (inactive) |
| C1CCC2OC2C1 (configuration not stated) | 2.93% (inactive) |
| O=C1CCCCC1 | -0.991% (inactive) |
| OC1CCCC1 | -0.0385% (inactive) |
| O=C1NC(=O)c2cc([N+](=O)[O-])ccc21 | -5.16% (inactive) |
| BrC(Br)C(Br)Br | -2.55% (inactive) |
| CCCCC(=O)N(C)C | -16.6% (inactive) |
| CCOc1ccc(NC(C)=O)cc1N | -4.19% (inactive) |
| Cc1ccc(N(C)C)cc1 | 6.11% (inactive) |
| Nc1ccc(F)cc1F | -13.4% (inactive) |
| Nc1cc(S(=O)(=O)O)ccc1O | -0.131% (inactive) |
| CCC(C)(C)C(=O)O | 0.047% (inactive) |
| O=C(Cl)c1c(Cl)cccc1Cl | 0.35% (inactive) |
| Cc1ccc(C)cc1 | -10.6% (inactive) |
| CCCC(Cl)CCCC(Cl)CCC(Cl)CCC(Cl)CCC(Cl)CCCC(Cl)CCC (configuration not stated) | -3.92% (inactive) |
| Cc1cc(C)cc(N)c1 | -16.1% (inactive) |

experiment: Cell Viability - LYMP2-022 (AID 987); conditions: LYMP2-022 lymphoblastoid cell viability; series mostly up to 92.2 µM; viability change, negative = cytotoxic: at the top concentration;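 further: 0% = DMSO alone and full effect = tetraoctylammonium bromide at 92 µM; nearly all actives have a fitted effect of over 55% in size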
Procedure, shortened: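 LYMP2-022 lymphoblastoid cells (2500/well, complete medium) were treated with compounds for 24 hours at 37 C; intracellular ATP was then read by CellTiter-Glo luminescence after 30 min at room temperature. AC50 values were derived from Hill-equation fits.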

| SMILES | viability change, negative = cytotoxic |
| --- | --- |
| FC(F)(F)c1cccc(Cl)c1 | 0.997% (inactive) |
| Cc1cccc(C(=O)O)c1 | -14.4% (inactive) |
| CCN(Cc1ccccc1)c1ccccc1 | -7.43% (inactive) |
| CC(C)(O)CCC(C)(C)O | -0.0225% (inactive) |
| OCCO | -13.6% (inactive) |
| CNC(=O)N(c1ccccc1)c1ccccc1 | 0.492% (inactive) |
| Nc1cccc(S(=O)(=O)O)c1 | -13.1% (inactive) |
| C1COC1 | 0.0884% (inactive) |
| C[C@@H]1CC2(OC3C[C@@]4(C)C5=CC[C@H]6C(C)(C)C(O[C@@H]7OC[C@@H](O)[C@H](O)[C@H]7O)CC[C@@]67C[C@@]57CC[C@]4(C)C31)OC(O)C1(C)OC21 (some centres not stated) | -32.5% (inactive) |
| c1ccc2c(c1)ccc1ncccc12 | 1.06% (inactive) |
| Cc1ccc2cccnc2c1 | -5.52% (inactive) |
| O=C(Cl)c1cccc([N+](=O)[O-])c1 | 1.43% (inactive) |
| Nc1ccc(Cl)cc1[N+](=O)[O-] | -8.48% (inactive) |
| CC(C)c1ccccc1 | -4.55% (inactive) |
| Cc1cccc(C)c1O | -12% (inactive) |
| ClCCl | 4.96% (inactive) |
| NC(=O)c1cccc([N+](=O)[O-])c1 | 0.103% (inactive) |

| SMILES | viability change, negative = cytotoxic |
| --- | --- |
| O=[N+]([O-])c1cccc(C(F)(F)F)c1 | -15.6% (inactive) |
| Nc1cccc([N+](=O)[O-])c1 | -9.28% (inactive) |
| CCOc1cc(OCC)c(C(C)=O)cc1OCC | -2.37% (inactive) |
| COC(=O)CC#N | -11% (inactive) |
| CC(=O)Nc1ccc(N)cc1 | -15.2% (inactive) |
| O=C1CCCCC1 | -6.29% (inactive) |
| OC1CCCC1 | 0.685% (inactive) |
| O=C1NC(=O)c2cc([N+](=O)[O-])ccc21 | -10.1% (inactive) |
| BrC(Br)C(Br)Br | 3.42% (inactive) |
| CCCCC(=O)N(C)C | -2.59% (inactive) |
| Cc1ccc(N(C)C)cc1 | 2.29% (inactive) |
| Nc1ccc(F)cc1F | -19.1% (inactive) |
| Nc1cc(S(=O)(=O)O)ccc1O | 4.54% (inactive) |
| CCC(C)(C)C(=O)O | -21.3% (inactive) |
| O=C(Cl)c1c(Cl)cccc1Cl | -4.23% (inactive) |
| Cc1ccc(C)cc1 | -13.6% (inactive) |
| Cc1cc(C)cc(N)c1 | -12.1% (inactive) |

experiment: Cell Viability - LYMP2-024 (AID 988); conditions: LYMP2-024 lymphoblastoid cell viability; series mostly up to 92.2 µM; activity change, negative = cytotoxicity: at the top concentration;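 further: plate controls were DMSO only for no effect and 92 µM tetraoctylammonium bromide for full effect; nearly all actives have a fitted effect of over 60% in size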
Procedure, shortened: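 Human lymphoblastoid LYMP2-024 cells (2500/well) rested 5 hr, then treated with compound for 24 hr at 37 C in complete medium. Viability was measured as intracellular ATP by CellTiter-Glo luminescence. AC50 values came from Hill-equation fits.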

| SMILES | activity change, negative = cytotoxicity |
| --- | --- |
| FC(F)(F)c1cccc(Cl)c1 | -1.77% (inactive) |
| Cc1cccc(C(=O)O)c1 | 2.32% (inactive) |
| CCN(Cc1ccccc1)c1ccccc1 | -10.8% (inactive) |
| CC(C)(O)CCC(C)(C)O | -12.8% (inactive) |
| OCCO | 1.11% (inactive) |
| CNC(=O)N(c1ccccc1)c1ccccc1 | 0.836% (inactive) |
| Nc1cccc(S(=O)(=O)O)c1 | 6.29% (inactive) |
| O=C(O)CCSSCCC(=O)O | -1.68% (inactive) |
| c1ccsc1 | -2.29% (inactive) |
| C1COC1 | -7.94% (inactive) |
| C[C@@H]1CC2(OC3C[C@@]4(C)C5=CC[C@H]6C(C)(C)C(O[C@@H]7OC[C@@H](O)[C@H](O)[C@H]7O)CC[C@@]67C[C@@]57CC[C@]4(C)C31)OC(O)C1(C)OC21 (some centres not stated) | -19.7% (inactive) |
| c1ccc2c(c1)ccc1ncccc12 | -3.87% (inactive) |
| Cc1ccc2cccnc2c1 | -3.27% (inactive) |
| O=C(Cl)c1cccc([N+](=O)[O-])c1 | -4.62% (inactive) |
| Nc1ccc(Cl)cc1[N+](=O)[O-] | -2.05% (inactive) |
| CC(C)c1ccccc1 | 0.914% (inactive) |
| Cc1cccc(C)c1O | 1.05% (inactive) |
| ClCCl | -9.49% (inactive) |
| NC(=O)c1cccc([N+](=O)[O-])c1 | 2.54% (inactive) |
| O=[N+]([O-])c1cccc(C(F)(F)F)c1 | -5% (inactive) |

| SMILES | activity change, negative = cytotoxicity |
| --- | --- |
| Nc1cccc([N+](=O)[O-])c1 | -2.91% (inactive) |
| CCOc1cc(OCC)c(C(C)=O)cc1OCC | 1.52% (inactive) |
| COC(=O)CC#N | -8.55% (inactive) |
| CC(=O)Nc1ccc(N)cc1 | -7.97% (inactive) |
| C1CCC2OC2C1 (configuration not stated) | 4.32% (inactive) |
| O=C1CCCCC1 | -8.88% (inactive) |
| OC1CCCC1 | 4.57% (inactive) |
| O=C1NC(=O)c2cc([N+](=O)[O-])ccc21 | -4.55% (inactive) |
| BrC(Br)C(Br)Br | -6.51% (inactive) |
| CCCCC(=O)N(C)C | 3.88% (inactive) |
| CCOc1ccc(NC(C)=O)cc1N | 2.38% (inactive) |
| Cc1ccc(N(C)C)cc1 | 1.51% (inactive) |
| Nc1ccc(F)cc1F | -8% (inactive) |
| Nc1cc(S(=O)(=O)O)ccc1O | 4.44% (inactive) |
| CCC(C)(C)C(=O)O | -8.18% (inactive) |
| O=C(Cl)c1c(Cl)cccc1Cl | -3.84% (inactive) |
| Cc1ccc(C)cc1 | 1.99% (inactive) |
| CCCC(Cl)CCCC(Cl)CCC(Cl)CCC(Cl)CCC(Cl)CCCC(Cl)CCC (configuration not stated) | -1.59% (inactive) |
| Cc1cc(C)cc(N)c1 | 0.0352% (inactive) |
